An excerpt weighted towards active compounds, which were near 4.7% of everything screened.
D1 potentiator = enhances dopamine response at the human D1 receptor. P21728. HEK293 TREx D1 cells, calcium flux, dopamine EC20 potentiation. potentiation, % at 10 µM. actives 0.036% (n = 360,000). AID 504651; in the data active means potentiation above about 30%; further: 0% is about no effect
Target sequence (P21728 whole entry, looked up): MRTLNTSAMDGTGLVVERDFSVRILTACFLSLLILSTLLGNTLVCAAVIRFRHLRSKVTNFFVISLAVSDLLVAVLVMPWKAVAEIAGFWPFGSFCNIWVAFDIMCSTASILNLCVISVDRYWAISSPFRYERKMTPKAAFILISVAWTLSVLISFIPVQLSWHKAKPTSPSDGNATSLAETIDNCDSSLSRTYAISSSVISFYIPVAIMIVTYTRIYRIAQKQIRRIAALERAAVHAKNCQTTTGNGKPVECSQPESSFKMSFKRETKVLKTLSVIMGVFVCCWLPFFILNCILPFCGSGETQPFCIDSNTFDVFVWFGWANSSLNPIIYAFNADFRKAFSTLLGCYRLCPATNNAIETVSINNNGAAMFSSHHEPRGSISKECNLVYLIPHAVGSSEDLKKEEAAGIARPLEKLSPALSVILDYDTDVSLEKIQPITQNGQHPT
TRHR enhancer-1 = TRH receptor (human) allosteric enhancement. actives 0.66% (n = 360,000). enhancement, % at 2 µM. TRHR cells, fluo-8 calcium fluorescence, EC20 TRH enhancement. AID 493056. P34981; in the data active means enhancement above about 30%; further: 0% is about no effect
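Enhancer read-out: after compound pinning and an initial kinetic agonist-mode read, an EC20 of TRH (10 nM final) was injected and fluo-8 calcium signal (Ex 480/Em 530) followed at 1 s/cycle for 100 cycles in TRHR-expressing cells.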
D1 agonist = human D1 receptor agonism; actives 1% (n = 360,000); AID 504660; HEK293 T-REx D1 cells, calcium flux, agonist mode; activation, % at 2 µM; P21728; further: 0% is about no effect
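Agonism was scored from calcium flux recorded over 180 s (1 read/s) after pintool compound addition, following a 10-cycle baseline. Cells were inducible force-coupled HEK293 TREx D1, plated overnight at 30 C and loaded with no-wash calcium dye.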
D1 antagonist = blocks dopamine activation of the human D1 receptor; P21728; HEK293 TREx D1 cells, calcium flux, dopamine EC80; active compounds read low; activity change, negative = inhibition, % at 10 µM; actives 3.2% (n = 360,000); AID 504652; in the data active means activity change below about -30%; further: on the % scale 0 is the no-effect control and ±100 the full control effect
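Cells carrying a force-coupled, tetracycline-inducible human D1 receptor report calcium flux. Each well gets a 10 s baseline, compound with 180 s monitoring, then an EC80 dopamine stimulus with a second 180 s kinetic read.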
TRHR agonist-1 = agonists of human TRH receptor. P34981. TRHR cells, calcium flux fluo-8, FDSS agonist mode. activation, % at 2 µM. actives 0.18% (n = 360,000). AID 493084; further: 0% is about no effect
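In this calcium-flux screen, cells bearing human TRHR are dye-loaded with fluo-8, baselined for 10 cycles, then exposed to library compounds; positive kinetic calcium responses during the agonist phase mark hits, with TRH as control.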
TRHR enhancer-2 = confirmation of human TRH receptor allosteric enhancers; 970 tested, under 10 active; AID 493076; TRH receptor cell assay, enhancer confirmation qHTS; shares compounds with TRHR enhancer-1; activity change, negative = inhibition, % at 46.1 µM; active means well fitted curve in the direction sought with a large enough effect; inconclusive means small, poorly fitted or top-dose-only effect, or another doubt; inactive means no such curve, though single readings can be large; an effect the other way counts as inactive or inconclusive;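 further: compound effect scored on response to added TRH at EC20 of 10 nM; 0% is about no effect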
TRHR agonist-2 = confirmation of human TRH receptor agonists. shares compounds with TRHR enhancer-1. TRHR-expressing cells, agonist activation read-out. Potency, µM (series often up to 46.1 µM), for the others: at the highest dose activation, hits mostly activators. actives 8% (n = 970). AID 493078; active means well fitted curve in the direction sought with a large enough effect; inconclusive means small, poorly fitted or top-dose-only effect, or another doubt; inactive means no such curve, though single readings can be large; an effect the other way counts as inactive or inconclusive; further: potency means the concentration at half of the fitted maximal effect; 0% is about no effect; nearly all actives have a fitted effect of over 75% in size
* hit, by the source's call; ? = inconclusive; · = no result shown. Unless noted, no stated cut-off is given here; in the data, active means activation above about 30%; inactive means the rest.

SMILES | D1 potentiator | TRHR enhancer-1 | D1 agonist | D1 antagonist | TRHR agonist-1 | TRHR enhancer-2 | TRHR agonist-2
O=C(NC1CCCCC1)N1CCN(S(=O)(=O)c2ccc(F)cc2)CC1 | -6 | 46* | 0 | -22 | 0 | -3 | 1%
Oc1c(C(c2ccccc2Cl)N2CCN(Cc3ccccc3)CC2)sc2nc(-c3ccco3)nn12 (configuration not stated) | 0 | 0 | -4 | · | 0 | · | ·
Cc1ccc(NC(=O)COC(=O)C2CSC3(C)CCC(=O)N23)cc1S(=O)(=O)N1CCOCC1 (configuration not stated) | -7 | 42* | 4 | -38* | 2 | -3 | -1%
CCOC(=O)/C(=N/Nc1ccccc1)Sc1nnc(CCc2ccccc2)n1-c1ccccc1 | 3 | -6 | 2 | 0 | 0 | · | ·
CCn1cc(C(=O)N2CCN(c3ccccc3F)CC2)c(=O)c2cc(S(=O)(=O)N(C)C)ccc21 | 0 | 6 | 1 | 3 | -1 | · | ·
CCN(C(=O)Cn1nc(C(=O)O)c2ccccc2c1=O)C1CCCCC1 | 6 | 44* | 2 | 13 | 0 | -8 | 2%
CC(=O)Oc1cccc(/C=C2\C=C(c3ccc(C)cc3)OC2=O)c1 | -6 | -7 | 7 | 2 | 0 | · | ·
CCN1C(=O)N/C(=C/c2ccc(Sc3ccc(C)cc3)o2)C1=O | -6 | 54* | 3 | -1 | -1 | -8 | 1%
C=CCn1c(C)cc(-c2csc(NC(=O)C3=COCCO3)n2)c1C | -8 | 59* | 2 | 19 | 0 | -9 | 0%
C/C=C/c1cc(CN2CCN(c3ccccc3)CC2)c(O)c(OC)c1 | 2 | 42* | 3 | -11 | 2 | -3 | -1%
COc1cccc(N2CCN(C(=O)c3cc(C)oc3C)CC2)c1 | -1 | -5 | 1 | -43* | 0 | · | ·
CCC1CCCCN1CCCNC(=O)c1ccc2c(c1)N(Cc1cccc(Cl)c1)C(=O)c1ccccc1S2(=O)=O (configuration not stated) | 1 | 3 | 13 | 7 | 2 | · | ·
CS(=O)(=O)Nc1ccc(C(=O)Nc2ccc3c(c2)OCO3)cc1 | -3 | 46* | 4 | -10 | 0 | -5 | 0%
CCN(CC)CCNC(=O)/C(=N\O)c1ccccn1 | -1 | 2 | 1 | 3 | 0 | · | ·
CC(C)=CCc1c(O)ccc(C(=O)Cc2ccccc2)c1O | 0 | 67* | 13 | -22 | 2 | 0 | ?
CCOc1ccc(C(=O)Nc2c3c(nn2-c2ccc(C)cc2)CS(=O)C3)cc1OCC (configuration not stated) | -5 | 42* | 2 | 6 | 0 | -2 | 0%
Cn1c(=O)c2sccc2n2c(CCCC(=O)NCc3cccnc3)nnc12 | -2 | 42* | 4 | 1 | 0 | -7 | -1%
CCc1ccc(S(=O)(=O)/N=C2\C=C(NS(=O)(=O)c3ccccc3)C(=O)c3ccccc32)cc1 | -2 | 49* | -1 | -19 | -1 | -7 | 2%
O=C1CC(c2ccccc2)Sc2nc3ccccc3n21 (configuration not stated) | -1 | 42* | 1 | -13 | -1 | -10 | 1%
CCc1ccc(OCC(=O)N(Cc2ccc(C)cc2)Cc2ccco2)cc1 | -1 | 9 | 24 | 15 | 5 | · | ·
COc1ccc(CN2CCN(C(=O)c3ccc(S(=O)(=O)N4CCCCCC4)cc3)CC2)cc1F | 0 | -7 | 8 | -24 | 0 | · | ·
CC(=O)c1cccc(NC(=O)c2ccc(OC3CSC3)cc2)c1 | -3 | -5 | 6 | -15 | 1 | · | ·
O=C1/C(=C/c2ccc(O)cc2)SC(=S)N1CC1CCCO1 (configuration not stated) | 0 | 16 | 49* | -3 | 39* | -6 | ?
C/C(=N\OCC(=O)OCC(=O)N(C)c1ccccc1)c1ccc2c(c1)OCO2 | -7 | 11 | 7 | -5 | -3 | · | ·
CCOc1ccc2nc(NC(=O)c3nc(SCc4ccccc4F)ncc3Cl)sc2c1 | 1 | 10 | 4 | -11 | 1 | · | ·
CCOC(=O)c1[nH]c(C)c(C(=O)OC)c1C | -5 | -9 | 1 | -1 | 0 | · | ·

Assay outcomes: PubChem, National Center for Advancing Translational Sciences (NCATS)
